# Source: PubChem BioAssay (NCI)
# Where “and” joins values, the source holds several entries; their conditions need not be identical. Equal values may be shown once. About 83,000 compounds went through this panel and 20% of them were active in at least one assay; those are over-represented in the sample as a whole.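 Method: cells in 96-well plates; compound added at one concentration; 48 h incubation; percent growth measured; values under 10 scored active.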 Calls of active or inactive are those of the source.
# Test system: MDA-MB-468 breast
# Assay: NCI-60 one-dose screen, 48 h (100 = growth as untreated, 0 = no growth, -100 = all killed)
# Conditions: 10 µM unless noted
row,Compound,growth
1,Cc1ccc(Nc2nnc(-c3ccc(Cl)cc3)o2)c(C)c1,75.4% (inactive)
2,CCCCCCC(CC#N)(CCC)CCCC (stereo not given),101% (inactive)
3,COc1ccc(S(=O)(=O)NC2c3ccccc3CC2O)cc1OC (stereo not given),111% (inactive)
4,COc1cc(/C=C2\CCCC3=C2NC(C)=NC3c2cc(OC)c(OC)c(OC)c2)cc(OC)c1OC (stereo not given),-4.61% (active)
5,CCCCCC(=O)OCc1ccc(Cl)c(Cl)c1,123% (inactive)
6,COc1cc(CCC[P+](c2ccccc2)(c2ccccc2)c2ccccc2)c(OC)c(OC)c1OC,30.3% (inactive)
7,CCCCN1C(=O)CC(SC2CC(=O)N(CCCC)C2=O)C1=O (stereo not given),105% (inactive)
8,NS(=O)(=O)c1ccc(-n2nc(-c3ccccc3)ccc2=O)cc1,104% (inactive)
9,O=C(Nc1ccc(Br)cc1F)c1cc(I)ccc1O,-1.19% (active)
10,COc1ccc(/C=C/C(=O)c2nnn(-c3ccc(C(=O)O)cc3)c2C)cc1OC,84.6% (inactive)
11,CCN1CCN(Cc2cn(-c3ccc(S(N)(=O)=O)cc3)nn2)CC1,99.7% (inactive)
12,CC(C)(C)OC(=O)CC(S(=O)(=O)c1ccccc1)S(=O)(=O)c1ccccc1,-23.7% (active)
13,O=C1CCC2=C3C4CCCCC4C(=O)C4CCCC(OC2C1)C34 (stereo not given),33.3% (inactive)
14,Cc1cc2nc(-c3c(N)ncc(C#N)c3-c3ccc(Cl)cc3)[nH]c2cc1C,66% (inactive)
15,O=C1NC(=S)S/C1=C\N1N=C(c2ccc(Cl)cc2)CC1c1ccc(F)cc1 (stereo not given),92.3% (inactive)
16,NC(=O)NCCO,102% (inactive)
17,COc1cc(-c2nn(-c3cccc(NC(=O)NCCNC(=O)c4ccccc4)c3)cc2-c2ccncc2)ccc1Cl,12.1% (inactive)
18,CCN1CCN(c2nc3ccccc3c3c(=O)c4cc(F)ccc4sc23)CC1,70.9% (inactive)
19,N=C(N)c1ccc(-c2ccc(-c3ccco3)o2)cc1,22.9% (inactive)
20,CCC(CO)Nc1nc2ccc(Cl)cc2c2ccccc12 (stereo not given),33% (inactive)

row,Compound,growth
1,O=[N+]([O-])c1ccc(-c2nnc(SCc3ccc(O)c4ncccc34)o2)cc1,16.2% (inactive)
2,CCSc1nc(NC)c2cc(-c3ccc(C(F)(F)F)cc3)ccc2n1,110% (inactive)
3,CC(=O)c1c(C)nc(SCC(=O)Nc2ccc(Cl)cc2)n1-c1ccc(Cl)cc1,71.3% (inactive)
4,Cc1ccc(NC(=O)c2cc(NCc3cc(O)ccc3O)ccc2O)cc1,86.6% (inactive)
5,COc1cc(-c2nc(-c3nc4ccc(Cl)cc4[nH]3)cc3c2[nH]c2ccccc23)cc(OC)c1OC,44.1% (inactive)
6,COc1cc(/C=C\c2cc(/C=C\c3ccc(O)c(OC)c3)n(C(=O)CNc3ccc(Cl)cc3)n2)ccc1O,1.63% (active)
7,O=C1/C(=C/c2ccc(Cl)cc2)CN(C(=O)CCN2CCC(=NO)CC2)C/C1=C\c1ccc(Cl)cc1,-65.3% (active)
8,CCC1=Cc2c(OC)cccc2OC12C=Cc1c(OC)cccc1O2 (stereo not given),54% (inactive)
9,CCN=c1cc2sc3cc(NCC)c(C)cc3nc-2cc1C,30.7% (inactive)
10,CN1C=CN(Cc2ccc(-c3ccccn3)nc2)[CH-]1.CN1C=CN(Cc2ccc(-c3ccccn3)nc2)[CH-]1.[Au+3],-19.2% (active)
11,CC(=O)Nc1ccc2c(c1)/C(=C\C=C/c1ccc([N+](C)(C)C)cc1)c1ccccc1-2,21.5% (inactive)
12,COc1ccc(-c2nc3sc(C4CC4)nn3c2/C=C2/C(=O)Nc3ccc(OC)cc32)cc1,23.3% (inactive)
13,O=C(NNC(=O)c1ccc(NC(=O)c2ccccn2)cc1)Nc1ccc([N+](=O)[O-])cc1,94.2% (inactive)
14,CC(C)(C)[Si](C)(C)OC1[C@@H](O[Si](C)(C)C(C)(C)C)[C@@H](CNC(=O)NC(=O)NC(=O)CCl)O[C@H]1n1cnc2c(NC(=O)Nc3ccccc3)ncnc21 (stereo not given in full),106% (inactive)
15,CC(O)c1cc[cH-]c1.[Fe+2].c1cc[cH-]c1 (stereo not given),94.5% (inactive)
16,COc1ccc(-c2nc(Nc3ccc(F)cc3)nc(Nc3ccc4c(c3)nc(C)n4Cc3ccccc3)n2)cc1,28.4% (inactive)
17,COc1cc(Cc2cc(OC)c(O)c(OC)c2)cc(OC)c1O,65.2% (inactive)
18,Cc1onc(-c2c(F)cccc2Cl)c1-c1ncc(-c2ccc(Cl)cc2)o1,66.2% (inactive) and 23.7% (inactive)
19,Cc1nc(Nc2ccc(F)c(Cl)c2)sc1C(=O)O,-1.67% (active)
20,OCc1cnccc1NCCCCOc1ccc(Oc2ccccc2)cc1,30.5% (inactive)
